Measured values from PubChem BioAssay (NCATS).
Records with an inconclusive call do not appear. Calls of active or inactive are those of the source. Calls follow the shape of the dose curve; as a rule, active = well fitted curve in the direction sought with a large enough effect; inconclusive = small, poorly fitted or top-dose-only effect, or another doubt; inactive = no such curve, though single readings can be large; an effect the other way counts as inactive or inconclusive.

Tests used:
HEK293T [1] = test: qHTS assay to identify novel small-molecules to repurpose for Merkel cell carcinoma treatment (AID 1296009); conditions: MCC and control cell lines, CellTiter-Glo viability, 72 h; at 44.8 µM (top of the series) unless noted; also: nearly all actives have a fitted effect of over 60% in size
Method in brief: (§1)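 Cells were treated for 72 hr at 37 degree celsius with compounds in 8- or 11-point dose response. Viability was read by CellTiter-Glo luminescence, normalized to no-cell (cytotoxicity) and DMSO controls.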

C33A = test: Primary qHTS to identify gynecologic anti-cancer compounds using libraries of approved drugs and bioactive compounds (AID 1345084); conditions: Gynecologic cancer cell panel viability, ATPlite luminescence, 48 h; series mostly up to 57.5 µM; also: nearly all actives have a fitted effect of over 55% in size
Method in brief: (§2)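 Measured: luminescence after ATPlite addition (15 min, RT). Exposure: 48 h, 37 C, 5% CO2.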

CAOV3 = test: as above; conditions: Gynecologic cancer cell panel viability, ATPlite luminescence, 48 h; series mostly up to 57.5 µM
Method in brief: as §2

CASKI = test: as above; conditions: Gynecologic cancer cell panel viability, ATPlite luminescence, 48 h; series mostly up to 57.5 µM
Method in brief: as §2

Es-2 = test: as above; conditions: Gynecologic cancer cell panel viability, ATPlite luminescence, 48 h; series mostly up to 57.5 µM
Method in brief: as §2

HeLa = test: as above; conditions: Gynecologic cancer cell panel viability, ATPlite luminescence, 48 h; series mostly up to 57.5 µM
Method in brief: as §2

Hek293T [2] = test: as above; conditions: Gynecologic cancer cell panel viability, ATPlite luminescence, 48 h, control line for the selectivity index; series mostly up to 57.5 µM
Method in brief: as §2

JEG-3 = test: as above; conditions: Gynecologic cancer cell panel viability, ATPlite luminescence, 48 h; series mostly up to 57.5 µM
Method in brief: as §2

HACAT = test: qHTS assay to identify novel small-molecules to repurpose for Merkel cell carcinoma treatment (AID 1296009); conditions: MCC and control cell lines, CellTiter-Glo viability, 72 h; at 44.8 µM (top of the series) unless noted; also: nearly all actives have a fitted effect of over 60% in size
Method in brief: as §1

Measured: Potency

O=C1NC(=O)/C(=C/c2cccc(C(F)(F)F)c2)S1
not listed: HACAT
inactive: all other assays above

C/C=C(/C)C(=O)OC1C2OC2C2(CO2)C2C3OC(=O)C(C)C3CCC12C (stereo not given)
not listed: HACAT
inactive: all other assays above

O=C(/C=C/c1ccc(O)cc1)OC[C@H]1O[C@@H](O/C(=C\c2ccccc2)C(=O)O)[C@H](O)[C@@H](O)[C@@H]1O
inactive: HACAT inactive [at 17.4 µM] | C33A | CASKI | Es-2 | HeLa | Hek293T [2] | JEG-3

C=CC(C)(CC/C=C(\C)C(=O)OC)OC1OC(COC(=O)CC(C)(O)CC(=O)O)C(O)C(O)C1O (stereo not given)
inactive: HEK293T [1] inactive [at 17.4 µM] | C33A | CAOV3 | CASKI | Es-2 | HeLa | Hek293T [2] | JEG-3

C[C@@H]1[C@H]2[C@H](O[C@@H]3O[C@H](CO)[C@@H](O)[C@H](O)[C@H]3O)OC=C(C(=O)O)[C@H]2C[C@@H]1OC(=O)/C=C/c1ccc(O)cc1
inactive: HEK293T [1] inactive [at 17.4 µM] | C33A | CAOV3 | CASKI | Es-2 | HeLa | Hek293T [2] | JEG-3

C[C@@H]1CC[C@]2(C(=O)O)CC[C@]3(C)C(=CCC4[C@@]5(C)C[C@@H](O)[C@@H](O)C(C)(C)C5CC[C@]43C)C2[C@]1(C)O (stereo not given in full)
inactive: HEK293T [1] inactive [at 17.4 µM] | C33A | CAOV3 | CASKI | Es-2 | HeLa | Hek293T [2] | JEG-3

CC1=CCC(O)C2(C)CCC3C(C)C(=O)OC3C12 (stereo not given)
not listed: HEK293T [1] | C33A | CAOV3
inactive: all other assays above

CCC(=O)N1CCc2cc(OC)c(O)cc2C1
not listed: HEK293T [1] | CAOV3
inactive: all other assays above

CC(C)C1(O)NC(=O)C(CC2(O)c3ccccc3N3C(=O)C(C)(C)NC32)n2c1nc1ccccc1c2=O (stereo not given)
inactive: HEK293T [1] inactive [at 17.4 µM] | C33A | CAOV3 | CASKI | Es-2 | HeLa | Hek293T [2] | JEG-3

C=C[C@@](C)(CCC=C(C)C)O[C@@H]1O[C@H](CO[C@@H]2OC[C@H](O)[C@H](O)[C@H]2O)[C@@H](O)[C@H](O)[C@H]1O
inactive: HEK293T [1] inactive [at 17.4 µM] | C33A | CAOV3 | CASKI | Es-2 | HeLa | Hek293T [2] | JEG-3

O=C(O)c1ccnc(-c2cc(C(=O)NCCc3ccccc3)ccn2)c1
not listed: HEK293T [1] | C33A
inactive: all other assays above

CC1CCC23COC(=O)C2=CC(O)CC3C1(C)CCc1ccoc1 (stereo not given)
not listed: HACAT
inactive: all other assays above

COc1cc(Cc2cnc(N)nc2N)c(C(C)C)cc1OC
not listed: HACAT
inactive: all other assays above

C=C1[C@H](OC(C)=O)[C@H]2[C@@H](OC(=O)c3ccccc3)[C@@H](C)C[C@]2(O)[C@@H](OC(C)=O)[C@H](C)/C=C/C(C)(C)C(=O)[C@H](OC(C)=O)[C@H]1OC(C)=O
inactive: HACAT inactive [at 17.4 µM] | CAOV3 | Es-2 | HeLa | Hek293T [2] | JEG-3
